CSC inhib – blocks cancer stem cells; cancer stem cell-like cells viability, luminescence; inhibition, % at 7.5 µM; actives 1.1% (n = 300,000); AID 2717; in the data active = inhibition above about 75%; tested in HMLE shEcad cells
MPTP inh – permeability transition pore inhibition; actives 1.4% (n = 360,000); inhibition, % at 10 µM; isolated mouse mitochondria, Ca2+ swelling absorbance, 30 min;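 active = inhibition of 50% or more, scaled per plate between neutral and stimulator controls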;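 also: 0% = DMSO wells given calcium and 100% = 1 mM EGTA wells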
GRIN3A LBD mod – modulates the human NR3A ligand-binding domain; NR3A LBD differential scanning fluorimetry, Tm shift; 0% = protein alone, 100% = glycine-bound protein; Tm shift relative to glycine control, % at 25 µM; actives 2.5% (n = 340,000);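 active = melting temperature shift of at least 10% of the positive control shift, at one fixed dose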
Beta cell apopt – blocks beta cell apoptosis; INS-1E cytokine-induced death, ATP luminescence, 48 h; percent of positive-control rescue, neutral wells zero; protection from apoptosis, % (test concentration not listed); actives 0.8% (n = 300,000);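 active = Every replicate reaches about 75%, or at least half do and their mean reaches it too, limit read from the data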;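 also: 0% = cytokine-treated negative control wells and 100% = positive control rescue; higher means more ATP so stronger rescue from cytokine killing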
Mdm2 MdmX PPI – human Mdm2/MdmX binding inhibition; O15151+Q00987; SaOS-2 split-luciferase Mdm2/MdmX complementation, luminescence; inhibition, % at 8 µM; actives 3% (n = 330,000); AID 485346;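 active = inhibition of at least 50% at 8 µM in the primary screen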
Gli-Sufu antag – blocks Gli-Sufu signaling in a luciferase reporter; actives 0.74% (n = 340,000); Sufu-KO-LIGHT fibroblasts, Gli luciferase reporter luminescence; inhibition, % at 5 µM;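 active = inhibition above about 55%, limit read from the data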;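 also: 0% = DMSO-treated cells and 100% = wells with medium but no cells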
* hit, by the source's call. This is a sample that favours compounds with a hit; in the whole collection about 6.6% have one here.

`O=C(NCC1OCCc2ccccc21)c1ccc(NC(=O)c2ccc(Cl)cc2Cl)cc1` (stereo unspecified) gave CSC inhib 5, MPTP inh 1, GRIN3A LBD mod 18*, Beta cell apopt 25, Mdm2 MdmX PPI 16 and Gli-Sufu antag 1.
Screening COc1ccc(C)cc1NC(=O)NNS(=O)(=O)c1ccc(NC(C)=O)cc1 returned CSC inhib -3, MPTP inh 0, GRIN3A LBD mod 2, Beta cell apopt 0, Mdm2 MdmX PPI 13 and Gli-Sufu antag -5.
NS(=O)(=O)c1ccc(NC(=O)COC(=O)c2cn(-c3ccccc3)nc2-c2ccccc2)cc1 was read as CSC inhib 6, MPTP inh 2, GRIN3A LBD mod 22*, Beta cell apopt -5, Mdm2 MdmX PPI 12 and Gli-Sufu antag 5.
Screening O=C1COc2ccc(S(=O)(=O)CCC(=O)NC3CCCCC3)cc2N1 returned CSC inhib -17, MPTP inh -1, GRIN3A LBD mod 0, Beta cell apopt -9, Mdm2 MdmX PPI 9 and Gli-Sufu antag -15.
`N=c1c2c(-c3ccccc3)c(-c3ccccc3)oc2ncn1CCCN1CCOCC1` gave CSC inhib 7, MPTP inh 0, GRIN3A LBD mod -3, Mdm2 MdmX PPI 36 and Gli-Sufu antag 10.
Screening COc1ccc(C)cc1Nc1n[n+](-c2ccccc2)c(-c2ccc(SC)cc2)s1 returned CSC inhib 60, MPTP inh 0, GRIN3A LBD mod 27*, Beta cell apopt 38, Mdm2 MdmX PPI 12 and Gli-Sufu antag 17.
NS(=O)(=O)c1ccc(NC(=O)COC(=O)c2ccc(S(=O)(=O)N3CCOCC3)cc2)cc1 was read as MPTP inh 0, GRIN3A LBD mod 14*, Mdm2 MdmX PPI -6 and Gli-Sufu antag 6.
For CCN1CCc2c(C#N)c(N3CCOCC3)nc(N3CCOCC3)c2C1 the results were CSC inhib 19, MPTP inh -1, GRIN3A LBD mod 27*, Mdm2 MdmX PPI 12 and Gli-Sufu antag 2.
`CC(C)(C)c1ccc(S(=O)(=O)N2CCN(CC(O)CN3CCOCC3)CC2)cc1` (stereo unspecified) gave CSC inhib -7, MPTP inh 1, GRIN3A LBD mod -2, Beta cell apopt -2, Mdm2 MdmX PPI 0 and Gli-Sufu antag 0.
Screening O=C1C(Nc2ccc(O)cc2)=C/C(=N/S(=O)(=O)c2cccs2)c2ccccc21 returned MPTP inh 10, GRIN3A LBD mod -1 and Gli-Sufu antag 94*.
COc1ccc2nc(SCC(=O)Nc3ccccc3)[nH]c2c1 was read as CSC inhib -14, MPTP inh 6, GRIN3A LBD mod 17*, Beta cell apopt -8, Mdm2 MdmX PPI 4 and Gli-Sufu antag 28.
O=C(NC1CCCC1)C(c1ccc(F)cc1)N(Cc1ccc(F)cc1)C(=O)c1ccn[nH]1 (stereo unspecified) was read as CSC inhib -10, MPTP inh 1, GRIN3A LBD mod 17*, Beta cell apopt 0, Mdm2 MdmX PPI -12 and Gli-Sufu antag 3.
`CCCCOc1ccc(/C=C/C(=O)NCCc2nc3ccccc3[nH]2)cc1` gave MPTP inh 1, GRIN3A LBD mod 12*, Beta cell apopt 7, Mdm2 MdmX PPI 27 and Gli-Sufu antag -3.
Screening COC(=O)c1ccc(Nc2cc(C)nc(-c3ccccc3O)n2)cc1 returned CSC inhib 16, MPTP inh -12, GRIN3A LBD mod 23*, Beta cell apopt 3, Mdm2 MdmX PPI 5 and Gli-Sufu antag 9.
COc1ccc(C(=O)Nc2cccnc2Sc2ccc(Cl)cc2)cc1 was read as CSC inhib 7, MPTP inh 3, GRIN3A LBD mod -1, Beta cell apopt -3, Mdm2 MdmX PPI 3 and Gli-Sufu antag -4.
COc1cc(OC)cc(C(=O)NNC(=O)c2cc3c(s2)CCCC3)c1 was read as CSC inhib -12, MPTP inh 0, GRIN3A LBD mod -1, Beta cell apopt 5, Mdm2 MdmX PPI 33 and Gli-Sufu antag 0.
Cc1cccc2cc(CN(Cc3cccs3)C3(c4nnnn4C4CCCC4)CCCC3)c(=O)[nH]c12 was read as CSC inhib 10, MPTP inh 0, GRIN3A LBD mod 11*, Beta cell apopt -6, Mdm2 MdmX PPI 24 and Gli-Sufu antag 22.
C/C(=N\Nc1ccc([N+](=O)[O-])cc1)c1cc2ccccc2o1 was read as CSC inhib 30, MPTP inh 39, GRIN3A LBD mod 27*, Beta cell apopt 0, Mdm2 MdmX PPI -27 and Gli-Sufu antag 1.
`c1ccc(N2CCN(CC3CCCCC3)CC2)cc1` gave CSC inhib 97*, MPTP inh 0, GRIN3A LBD mod 0, Beta cell apopt 139*, Mdm2 MdmX PPI 13 and Gli-Sufu antag 2.
Cc1ccc2c(C)c(C(=O)NCCN3CCOC3=O)oc2c1C was read as CSC inhib -16, MPTP inh 0, GRIN3A LBD mod -1, Beta cell apopt -7, Mdm2 MdmX PPI 12 and Gli-Sufu antag 1.
`Clc1cccc(-c2nc3nc4ccccc4nc3n2Cc2ccccc2)c1` gave CSC inhib 17, MPTP inh 1, GRIN3A LBD mod 12*, Beta cell apopt 8, Mdm2 MdmX PPI 18 and Gli-Sufu antag 8.
CC(=O)N1CCc2cc(C(=O)CN3CCCCC3)ccc21 was read as CSC inhib -10, MPTP inh -2, GRIN3A LBD mod 13*, Beta cell apopt -3, Mdm2 MdmX PPI -18 and Gli-Sufu antag 9.
For Nc1nc(SCC(=O)Nc2ccc(C(F)(F)F)cc2)[nH]c(=O)c1NC(=O)c1ccc(F)c(F)c1 the results were CSC inhib -12, MPTP inh 2, GRIN3A LBD mod 28*, Beta cell apopt -1, Mdm2 MdmX PPI 6 and Gli-Sufu antag -3.
Screening CCOC(=O)c1ccc(S(=O)(=O)Nc2ccc(N3CCOCC3)cc2)cc1 returned CSC inhib 7, MPTP inh -1, GRIN3A LBD mod -2, Beta cell apopt -2, Mdm2 MdmX PPI 6 and Gli-Sufu antag 27.
O=C(N/N=C/C(Br)=C\c1ccccc1)c1ccc2nc[nH]c2c1 was read as CSC inhib 26, MPTP inh 1, GRIN3A LBD mod 15*, Beta cell apopt 15, Mdm2 MdmX PPI 1 and Gli-Sufu antag -4.
Screening C[C@@H](C(=O)N[C@H](C(=O)O)c1ccccc1)n1nnc2ccccc2c1=O returned CSC inhib -9, MPTP inh -1, GRIN3A LBD mod -4, Beta cell apopt -6, Mdm2 MdmX PPI -1 and Gli-Sufu antag -10.
`Cc1ccccc1NS(=O)(=O)c1ccc(-c2ccc(=O)[nH]n2)o1` gave CSC inhib -3, MPTP inh 0, GRIN3A LBD mod 15*, Beta cell apopt -8, Mdm2 MdmX PPI -10 and Gli-Sufu antag -4.
For NC(=S)NNC(=O)c1cccc(Cl)c1 the results were CSC inhib 3, MPTP inh -1, GRIN3A LBD mod -1, Beta cell apopt -6, Mdm2 MdmX PPI -22 and Gli-Sufu antag -28.
For CC(C)(C)OC(=O)CNC(=O)c1[nH]cnc1C(=O)NCC(=O)OCc1ccccc1 the results were CSC inhib -4, MPTP inh 0, GRIN3A LBD mod 0, Beta cell apopt -8, Mdm2 MdmX PPI 32 and Gli-Sufu antag -13.

Screens (PubChem BioAssay)
